According to PubChem BioAssay (Tox21):
Several values for one entry are separate records, joined by “and”; a condition that tells them apart may be missing. Equal entries are not always repeated. Inconclusive results are not listed. Entries that show only a call come without a potency. Activity calls are given as the source filed them. Calls come from the whole dose curve.

Assay: qHTS assay to identify small molecule agonists of the endoplasmic reticulum stress response signaling pathway - cell viability counter screen (AID 1159517); note: nearly all actives have a fitted effect of over 50% in size
Settings: ESRE-bla HeLa viability, CellTiter-Glo luminescence, 5 h; series mostly up to 61 µM; activity change, negative = cytotoxicity: at the top concentration
Excerpt: U.S. Tox21 Program National Center for Advancing Translational Sciences [NCATS] NIH Chemical Genomics Center [NCGC] U.S. Environmental Protection Agency [EPA] National Institutes of Environmental Health Sciences [NIEHS] National Toxicology Program [NTP] U.S. Food and Drug Administration [FDA] Tox21 Assay Overview: Endoplasmic Reticulum (ER) plays an important role in cellular signaling, protein folding/maturation, stress response, lipid biosynthesis, calcium storage and release etc. Under stress conditions, proteins in ER misfold or unfold, and leading to the expression of ER stress responsive genes. ER stress has been associated with a variety of pathophysiological conditions such as cancer, inflammation, neurodegenerative diseases, diabetes, ischemic heart disease etc. To identify the compounds that induce ER stress response, an ER stress reporter cell line, CellSensor ESRE-bla HeLa (Life Technologies, Carlsbad, CA) containing a beta-lactamase reporter gene under control of the Endoplasmic reticulum Stress Response Element (ESRE) was used to screen Tox21 10K compound library. The cytotoxicity of the Tox21 compound library against the ESRE-bla HeLa cell line was tested in parallel by measuring cell viability using the CellTiter-Glo assay in the same wells.
Tox21 Assay Protocol Summary: ESRE-bla HeLa cells were dispensed at 1,500 cells/6 uL of assay medium per well into black wall/clear-bottom 1536-well plates using a Multidrop Combi (ThermoFisher Scientific, Waltham, MA) dispenser. After the assay plates were incubated at 37 C and 5% CO2 for an overnight, 23 nL of compounds dissolved in DMSO, positive controls or DMSO only was transferred to the assay plate by a Pintool station (Kalypsys, San Diego, CA). The assay plates were incubated at 37 C and 5% CO2 for 5 hr. One uL of LiveBLAzer B/G FRET substrate (Life Technologies) was added using a FRD (Flying Reagent Dispenser, Aurora Discovery, San Diego, CA) and the plates were incubated at room temperature for 2 hr. Fluorescence intensity (405 nm excitation, 460 nm and 530 nm emissions) was measured using an Envision plate reader (PerkinElmer, Shelton, CT). For cytotoxicity, 4 ul/well of CellTiter-Glo reagent was added into the assay plates using an FRD. After 30 min incubation at room temperature, the luminescence intensity was measured using a ViewLux plate reader (PerkinElmer).
Potency is the fitted concentration of half-maximal effect.

SMILES	Potency	activity change, negative = cytotoxicity
S=C1NCCN1	inactive	–
CCOP(=S)(OCC)O/N=C(\C#N)c1ccccc1	inactive	–
COP(=S)(OC)Oc1ccc([N+](=O)[O-])cc1	inactive	–
Nc1c(Cl)cc([N+](=O)[O-])cc1Cl	inactive	–
O=C(O)CC[N+](=O)[O-]	–	2.01% [at 78.8 µM] (inactive)
NNC(=S)NN	–	4.86% [at 78.8 µM] (inactive)
CCN(CC)N=O	inactive	–
Nc1ccc(-c2ccc(N)c(N)c2)cc1N	inactive	–
CCCCOCCOP(=O)(OCCOCCCC)OCCOCCCC	inactive	–
CC(C)=CC1C(C(=O)OCc2coc(Cc3ccccc3)c2)C1(C)C (stereo not given)	inactive	–
Cc1ccc2c(c1N)C(=O)c1ccccc1C2=O	inactive	–
CCc1cccc(CC)c1N(COC)C(=O)CCl	inactive	–
CCCCC(CC)COC(=O)Cl (stereo not given)	inactive	–
O=[N+]([O-])c1ccc(O)c([N+](=O)[O-])c1	inactive	–
Nc1ccc(-c2ccccc2)cc1	–	-0.916% (inactive)
Nc1cccnc1	inactive	–
Nc1ccc(Cl)cc1N	–	8.06% [at 78.8 µM] (inactive)
Oc1c(Cl)c(Cl)c(Cl)c(Cl)c1Cl	–	-5.49% (inactive)
O=Cc1ccco1	inactive	–
CCN(CC)C(=O)SCc1ccc(Cl)cc1	inactive	–

SMILES	Potency	activity change, negative = cytotoxicity
C[C@]12CCC(=O)C[C@@H]1CC[C@@H]1[C@@H]2CC[C@]2(C)[C@@H](O)CC[C@@H]12	inactive	–
Cc1cc(C)cc(C)c1	inactive	–
CCOc1cc(Oc2ccc(C(F)(F)F)cc2Cl)ccc1[N+](=O)[O-]	inactive	–
Cc1ccc(OP(=O)(Oc2ccc(C)cc2)Oc2ccc(C)cc2)cc1	–	-17.5% (inactive)
Oc1cc(Cl)c(Cl)cc1Cl	inactive	–
Nc1ccc(Cl)c(Cl)c1	inactive	–
Oc1ccc(-c2ccccc2)cc1	inactive	–
Cc1ccc(N)c(N)c1	inactive	–
CCC(C)(c1ccc(O)cc1)c1ccc(O)cc1	inactive	–
c1ccc(P(c2ccccc2)c2ccccc2)cc1	inactive	–
Nc1ccncc1	inactive	–
COC(=O)c1sccc1S(=O)(=O)NC(=O)Nc1nc(C)nc(OC)n1	inactive	–
NNC(N)=S	–	5.9% (inactive)
CCCCCCOC(=O)c1ccccc1C(=O)OCCCCCC	inactive	–
Cc1cc(Cl)ccc1OCCCC(=O)O	inactive	–
CN(C)c1ccc(C(=O)c2ccc(N(C)C)cc2)cc1	inactive	–
CC(C)(c1cc(Cl)c(O)c(Cl)c1)c1cc(Cl)c(O)c(Cl)c1	43.7 µM (active) and 43.6 µM (active)	–
CCN(CC)C(=O)/C(Cl)=C(\C)OP(=O)(OC)OC	inactive	–
CN(C)C(=O)Nc1ccc(Cl)cc1	inactive	–
CCC(C)(C)c1ccc(O)cc1	–	-8.04% (inactive)
